Data from PubChem BioAssay (NCATS).
Inconclusive results are not listed. Where a call stands in place of a potency, no number is given. A number with no mark means an inactive call. Calls of active or inactive are those of the source. Unless noted, the call rests on the fitted dose curve.

Test system: not listed separately
Experiment: qHTS for Inhibitors of the Functional Ribonucleoprotein Complex (vRNP) of Lymphocytic Choriomeningitis Arenaviruses (LCMV): Viability assay - alamar blue signal for LCMV Primary Screen (AID 1347085; calls by dose curve; tested in HEK293 reporter line; further: nearly all actives have a fitted effect of over 80% in size)
Conditions: alamar blue viability counter-screen, LCMV vRNP screen cells; series mostly up to 57.5 µM

**Q.** With CC(C)(OC1OC(CO)C(O)C(O)C1O)[C@H]1Oc2ccc3ccc(=O)oc3c2[C@H]1O (stereo not given in full) as the compound, how does the Potency read?
**A.** inactive

**Q.** Which Potency does the source give for Cn1c(=O)c2nncnc2n(C)c1=O here?
**A.** inactive

**Q.** With COc1ccccc1NC(C)=O as the compound, how does the Potency read?
**A.** inactive

**Q.** For CC(=O)O[C@H]1CC[C@@]2(C)[C@H](C1)C(=O)C[C@H]1[C@@H]3CC[C@@H]4[C@@H](CN5C[C@@H](C)CC[C@H]5[C@@]4(C)O)[C@@H]3C[C@@H]12, which Potency is on record?
**A.** inactive

**Q.** Which Potency does the source give for O=c1cc(-c2ccc(O)cc2)oc2c([C@@H]3O[C@H](CO)[C@@H](O)[C@H](O)[C@H]3O)c(O)c([C@@H]3O[C@H](CO)[C@@H](O)[C@H](O)[C@H]3O)c(O)c12 here?
**A.** inactive

**Q.** Which Potency does the source give for O=C(Nc1ccc(Br)cc1)C(c1ccccc1)c1ccccc1 here?
**A.** inactive

**Q.** For COC(=O)C(O)C(O)(CCC(C)C)C(=O)OC1C(OC)=CC23CCCN2CCc2cc4c(cc2C13)OCO4 (stereo not given), which Potency is on record?
**A.** inactive

**Q.** Which Potency does the source give for CC1=CC(C/C(C)=C/COc2ccc3ccc(=O)oc3c2)OC1=O (stereo not given) here?
**A.** inactive

**Q.** With C=C1C(=O)O[C@H]2C[C@]3(C)C([C@@H](OC(=O)/C(C)=C/C)[C@H]12)[C@](C)(O)CC[C@H]3O (stereo not given in full) as the compound, how does the Potency read?
**A.** inactive

**Q.** Which Potency does the source give for COc1ccc(-c2cc(=O)c3c(O)cc(OC4OC(COC5OC(C)C(O)C(O)C5O)C(O)C(O)C4O)cc3o2)cc1O (stereo not given) here?
**A.** inactive

**Q.** With CC[C@H]1OC(=O)[C@H](C)[C@@H](O[C@H]2C[C@@](C)(OC)[C@@H](O)[C@H](C)O2)[C@H](C)[C@@H](O[C@@H]2O[C@@H](C)C[C@H](N(C)C)[C@@H]2O)[C@](C)(O)C[C@@H](C)C(=O)[C@H](C)[C@@H](O)[C@]1(C)O as the compound, how does the Potency read?
**A.** inactive

**Q.** Which Potency does the source give for C=CC[C@]12C=C(OC)C(=O)C=C1O[C@@H](c1ccc3c(c1)OCO3)[C@H]2C here?
**A.** inactive

**Q.** With Nc1nc(=O)n([C@H]2CSC(CO)O2)cc1F (stereo not given in full) as the compound, how does the Potency read?
**A.** inactive

**Q.** With O=C(O)/C=C/c1ccc2c(c1)OCO2 as the compound, how does the Potency read?
**A.** inactive

**Q.** Which Potency does the source give for O=C(O)COc1ccc(Cl)cc1CO here?
**A.** inactive

**Q.** For CC(=O)C1CCC2(O)C3CCC4=CC(=O)CCC4(C)C3CCC12C (stereo not given), which Potency is on record?
**A.** inactive

**Q.** Which Potency does the source give for COC(=O)C1=CO[C@@H](C)[C@@H]2CN3CC[C@@]4(C(=O)Nc5ccccc54)[C@@H]3C[C@H]12 here?
**A.** inactive

**Q.** For COc1c2c(cc3oc(C)cc(=O)c13)OC(C(C)(C)OC1OC(CO)C(O)C(O)C1O)C2 (stereo not given), which Potency is on record?
**A.** inactive

**Q.** With C[C@H]1OC(=O)CC[C@@H]2[C@]1(C)CCC1[C@@]2(C)CC[C@@]2(C)C3CC(C)(C)CC[C@]3(CO)CC[C@]12C (stereo not given in full) as the compound, how does the Potency read?
**A.** inactive

**Q.** Which Potency does the source give for O=C1CCCCCCCCCCCCCC1 here?
**A.** inactive

**Q.** For CCC(CC)C(=O)O, which Potency is on record?
**A.** inactive

**Q.** Which Potency does the source give for C=C1CCC2C(C)(C)[C@@H](O)CC[C@@]2(C)[C@@H]1COc1ccc2ccc(=O)oc2c1 (stereo not given in full) here?
**A.** inactive

**Q.** With NCc1ccccc1 as the compound, how does the Potency read?
**A.** inactive

**Q.** For CCCCC[C@H](O)/C=C/C=C\C/C=C\C=C\[C@@H](O)CCCC(=O)O, which activity change, negative = lower viability is on record?
**A.** 2.14% [at 0.757 µM]

**Q.** With O=c1[nH]c(=O)c2ncn(C3OC(CO)C(O)C3O)c2[nH]1 (stereo not given) as the compound, how does the Potency read?
**A.** inactive

**Q.** With CCOC(=O)c1cc(=O)[nH]c2ccccc12 as the compound, how does the Potency read?
**A.** inactive

**Q.** Which Potency does the source give for COc1ccc(COC(C)=O)cc1 here?
**A.** inactive

**Q.** With CCCCCC(C)O (stereo not given) as the compound, how does the Potency read?
**A.** inactive

**Q.** For CCCCCCCCCCCC(=O)c1c(O)cccc1O, which Potency is on record?
**A.** inactive

**Q.** For Cc1cc(O)c2c(c1)C(O)(C1OC(CO)C(O)C(O)C1O)c1cccc(O)c1C2=O (stereo not given), which Potency is on record?
**A.** inactive

**Q.** Which Potency does the source give for O=c1cc(-c2ccccc2)c2c(O)cc(O)cc2o1 here?
**A.** inactive

**Q.** Which Potency does the source give for CCc1ccc(O)c(OC)c1 here?
**A.** inactive

**Q.** Which Potency does the source give for CC(C)=CCC/C(C)=C/COC=O here?
**A.** inactive

**Q.** For COc1ccc(C(=O)OC2CC3CC[C@H](C2)N3C(C)=O)cc1OC (stereo not given in full), which Potency is on record?
**A.** inactive

**Q.** With COc1ccc(/C=C/C(=O)O)cc1 as the compound, how does the Potency read?
**A.** inactive

**Q.** Which Potency does the source give for NCCC[C@H](N)CC(=O)N[C@H]1CNC(=O)[C@H]([C@H]2C[C@H](O)N=C(N)N2)NC(=O)C(=CNC(N)=O)NC(=O)[C@H](CO)NC(=O)[C@H](CO)NC1=O here?
**A.** inactive

**Q.** For COc1ccc(-c2coc3cc(O[C@@H]4O[C@H](CO)[C@@H](O)[C@H](O)[C@H]4O)c(OC)cc3c2=O)cc1, which Potency is on record?
**A.** inactive

**Q.** Which Potency does the source give for Cc1cc(=O)oc2cc3c(cc12)OCO3 here?
**A.** inactive

**Q.** For COC(=O)c1c(C)cc(O)c(C=O)c1O, which Potency is on record?
**A.** inactive

**Q.** With CCCCCCCC1CCC(=O)O1 (stereo not given) as the compound, how does the Potency read?
**A.** inactive

Molecular target: Nucleoprotein (Lymphocytic choriomeningitis virus (strain Armstrong)) (UniProt P09992)
Sequence (P09992 whole entry, looked up): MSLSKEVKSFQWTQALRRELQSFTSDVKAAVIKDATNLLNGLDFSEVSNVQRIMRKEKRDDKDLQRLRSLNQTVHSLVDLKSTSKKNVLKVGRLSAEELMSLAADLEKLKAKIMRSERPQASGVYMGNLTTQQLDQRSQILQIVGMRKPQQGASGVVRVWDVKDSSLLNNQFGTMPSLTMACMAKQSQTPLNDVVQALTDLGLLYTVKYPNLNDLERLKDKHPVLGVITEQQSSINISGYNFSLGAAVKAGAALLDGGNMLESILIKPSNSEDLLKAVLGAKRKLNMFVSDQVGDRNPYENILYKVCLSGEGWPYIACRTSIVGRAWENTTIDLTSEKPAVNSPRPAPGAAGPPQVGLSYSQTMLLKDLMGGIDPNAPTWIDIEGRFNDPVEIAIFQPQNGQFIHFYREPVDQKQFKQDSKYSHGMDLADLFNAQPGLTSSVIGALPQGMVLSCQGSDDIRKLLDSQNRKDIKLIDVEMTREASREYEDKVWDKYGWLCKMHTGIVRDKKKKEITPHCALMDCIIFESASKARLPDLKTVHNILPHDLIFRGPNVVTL
Experiment: qHTS for Inhibitors of the Functional Ribonucleoprotein Complex (vRNP) of Lymphocytic Choriomeningitis Arenaviruses (LCMV): LCMV Primary Screen - GLuc reporter signal (AID 1347086); further: nearly all actives have a fitted effect of over 70% in size
Conditions: LCMV minigenome vRNP cell assay, Gaussia luciferase reporter; series mostly up to 57.5 µM

**Q.** For CC(C)(OC1OC(CO)C(O)C(O)C1O)[C@H]1Oc2ccc3ccc(=O)oc3c2[C@H]1O (stereo not given in full), which Potency is on record?
**A.** inactive

**Q.** With Cn1c(=O)c2nncnc2n(C)c1=O as the compound, how does the Potency read?
**A.** inactive

**Q.** Which Potency does the source give for COc1ccccc1NC(C)=O here?
**A.** inactive

**Q.** With CC(=O)O[C@H]1CC[C@@]2(C)[C@H](C1)C(=O)C[C@H]1[C@@H]3CC[C@@H]4[C@@H](CN5C[C@@H](C)CC[C@H]5[C@@]4(C)O)[C@@H]3C[C@@H]12 as the compound, how does the Potency read?
**A.** inactive

**Q.** Which Potency does the source give for O=c1cc(-c2ccc(O)cc2)oc2c([C@@H]3O[C@H](CO)[C@@H](O)[C@H](O)[C@H]3O)c(O)c([C@@H]3O[C@H](CO)[C@@H](O)[C@H](O)[C@H]3O)c(O)c12 here?
**A.** inactive

**Q.** Which Potency does the source give for O=C(Nc1ccc(Br)cc1)C(c1ccccc1)c1ccccc1 here?
**A.** inactive

**Q.** Which Potency does the source give for COC(=O)C(O)C(O)(CCC(C)C)C(=O)OC1C(OC)=CC23CCCN2CCc2cc4c(cc2C13)OCO4 (stereo not given) here?
**A.** inactive

**Q.** For CC1=CC(C/C(C)=C/COc2ccc3ccc(=O)oc3c2)OC1=O (stereo not given), which Potency is on record?
**A.** inactive

**Q.** For C=C1C(=O)O[C@H]2C[C@]3(C)C([C@@H](OC(=O)/C(C)=C/C)[C@H]12)[C@](C)(O)CC[C@H]3O (stereo not given in full), which Potency is on record?
**A.** inactive

**Q.** Which Potency does the source give for COc1ccc(-c2cc(=O)c3c(O)cc(OC4OC(COC5OC(C)C(O)C(O)C5O)C(O)C(O)C4O)cc3o2)cc1O (stereo not given) here?
**A.** inactive

**Q.** Which Potency does the source give for CC[C@H]1OC(=O)[C@H](C)[C@@H](O[C@H]2C[C@@](C)(OC)[C@@H](O)[C@H](C)O2)[C@H](C)[C@@H](O[C@@H]2O[C@@H](C)C[C@H](N(C)C)[C@@H]2O)[C@](C)(O)C[C@@H](C)C(=O)[C@H](C)[C@@H](O)[C@]1(C)O here?
**A.** inactive

**Q.** For C=CC[C@]12C=C(OC)C(=O)C=C1O[C@@H](c1ccc3c(c1)OCO3)[C@H]2C, which Potency is on record?
**A.** inactive

**Q.** With Nc1nc(=O)n([C@H]2CSC(CO)O2)cc1F (stereo not given in full) as the compound, how does the Potency read?
**A.** inactive

**Q.** For O=C(O)/C=C/c1ccc2c(c1)OCO2, which Potency is on record?
**A.** inactive

**Q.** For O=C(O)COc1ccc(Cl)cc1CO, which Potency is on record?
**A.** inactive

**Q.** Which Potency does the source give for CC(=O)C1CCC2(O)C3CCC4=CC(=O)CCC4(C)C3CCC12C (stereo not given) here?
**A.** inactive

**Q.** Which Potency does the source give for COC(=O)C1=CO[C@@H](C)[C@@H]2CN3CC[C@@]4(C(=O)Nc5ccccc54)[C@@H]3C[C@H]12 here?
**A.** inactive

**Q.** With COc1c2c(cc3oc(C)cc(=O)c13)OC(C(C)(C)OC1OC(CO)C(O)C(O)C1O)C2 (stereo not given) as the compound, how does the Potency read?
**A.** inactive

**Q.** For C[C@H]1OC(=O)CC[C@@H]2[C@]1(C)CCC1[C@@]2(C)CC[C@@]2(C)C3CC(C)(C)CC[C@]3(CO)CC[C@]12C (stereo not given in full), which Potency is on record?
**A.** inactive

**Q.** With O=C1CCCCCCCCCCCCCC1 as the compound, how does the Potency read?
**A.** inactive

**Q.** For CCC(CC)C(=O)O, which Potency is on record?
**A.** inactive

**Q.** Which Potency does the source give for C=C1CCC2C(C)(C)[C@@H](O)CC[C@@]2(C)[C@@H]1COc1ccc2ccc(=O)oc2c1 (stereo not given in full) here?
**A.** inactive

**Q.** For NCc1ccccc1, which Potency is on record?
**A.** inactive

**Q.** Which activity change, negative = inhibition does the source give for CCCCC[C@H](O)/C=C/C=C\C/C=C\C=C\[C@@H](O)CCCC(=O)O here?
**A.** 18.8% [at 0.757 µM]

**Q.** Which Potency does the source give for O=c1[nH]c(=O)c2ncn(C3OC(CO)C(O)C3O)c2[nH]1 (stereo not given) here?
**A.** inactive

**Q.** With CCOC(=O)c1cc(=O)[nH]c2ccccc12 as the compound, how does the Potency read?
**A.** inactive

**Q.** For COc1ccc(COC(C)=O)cc1, which Potency is on record?
**A.** inactive

**Q.** For CCCCCC(C)O (stereo not given), which Potency is on record?
**A.** inactive

**Q.** For CCCCCCCCCCCC(=O)c1c(O)cccc1O, which Potency is on record?
**A.** inactive

**Q.** With Cc1cc(O)c2c(c1)C(O)(C1OC(CO)C(O)C(O)C1O)c1cccc(O)c1C2=O (stereo not given) as the compound, how does the Potency read?
**A.** inactive

**Q.** Which Potency does the source give for O=c1cc(-c2ccccc2)c2c(O)cc(O)cc2o1 here?
**A.** inactive

**Q.** For CCc1ccc(O)c(OC)c1, which Potency is on record?
**A.** inactive

**Q.** For CC(C)=CCC/C(C)=C/COC=O, which Potency is on record?
**A.** inactive

**Q.** For COc1ccc(C(=O)OC2CC3CC[C@H](C2)N3C(C)=O)cc1OC (stereo not given in full), which Potency is on record?
**A.** inactive

**Q.** With COc1ccc(/C=C/C(=O)O)cc1 as the compound, how does the Potency read?
**A.** inactive

**Q.** Which Potency does the source give for NCCC[C@H](N)CC(=O)N[C@H]1CNC(=O)[C@H]([C@H]2C[C@H](O)N=C(N)N2)NC(=O)C(=CNC(N)=O)NC(=O)[C@H](CO)NC(=O)[C@H](CO)NC1=O here?
**A.** inactive

**Q.** With COc1ccc(-c2coc3cc(O[C@@H]4O[C@H](CO)[C@@H](O)[C@H](O)[C@H]4O)c(OC)cc3c2=O)cc1 as the compound, how does the Potency read?
**A.** inactive

**Q.** Which Potency does the source give for Cc1cc(=O)oc2cc3c(cc12)OCO3 here?
**A.** inactive

**Q.** For COC(=O)c1c(C)cc(O)c(C=O)c1O, which Potency is on record?
**A.** inactive

**Q.** Which Potency does the source give for CCCCCCCC1CCC(=O)O1 (stereo not given) here?
**A.** inactive
